This is a sample that favours compounds with a hit; in the whole collection about 0.83% have one here.
Gli-Sufu block: Gli-Sufu pathway antagonists, primary screen, luciferase luminescence, Sufu-KO-LIGHT cells, uHTS. inhibition, % at 5 µM. AID 588413, 2011. Sufu-KO-LIGHT fibroblasts, Gli luciferase reporter luminescence. hit rate 0.74% among 340,000;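 active = inhibition above about 55%, limit read from the data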
NCOA1 inh: SRC1 coactivator transcriptional activity inhibitors, primary screen, cell-based, luminescence | hit rate 0.12% among 360,000 | AID 588354, 2011 | HEK293 GAL4-SRC1 luciferase reporter | Nuclear receptor coactivator 1 (Homo sapiens), Q15788 | inhibition, % at 3.6 µM;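 active = inhibition above the campaign mean plus 3 SD, with each screening campaign given its own cutoff, cut at about 60% in these data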
SRC3 inh: SRC3 coactivator transcriptional activity inhibitors, primary screen, cell-based, luminescence; Nuclear receptor coactivator 3 (Homo sapiens), Q9Y6Q9; HEK293 GAL4-SRC3 luciferase reporter; inhibition, % at 3.6 µM; hit rate 0.17% among 360,000; AID 588352, 2011;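 active = inhibition above a per-campaign cutoff, the mean of all compounds plus 3 SD, cut at about 60% in these data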;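 also: higher means less SRC3-driven luciferase light from the GAL4 reporter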
NR5A2 inv ag: LRH-1 (NR5A2) inverse agonists, primary screen, cell-based, luminescence, HEK293T, StAR-luciferase reporter; Nuclear receptor subfamily 5 group A member 2 (Homo sapiens), O00482; LRH-1 transfected, 24 h; inhibition, % at 3.6 µM; hit rate 0.13% among 360,000;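 active = inhibition above the mean inhibition of all tested compounds plus 3 SD, cut at about 73% in these data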
NCOA2 inhibitor: inhibition of GAL4-SRC2 driven luciferase reporter, primary screen, SRC2 inhibitor project, cell-based, luminescence; HEK293 GAL4-SRC2 luciferase reporter; inhibition, % at 9 µM; hit rate 0.17% among 370,000;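 active = inhibition above the mean inhibition of all tested compounds plus 3 SD, set per campaign, cut at about 52% in these data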
Gli antag conf: Gli-SUFU pathway antagonists, confirmation, single concentration, luciferase luminescence, Sufu-KO-LIGHT cells | shares compounds with Gli-Sufu block | Gli luciferase reporter | inhibition, % at 5 µM | hit rate 40% among 2,500;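 active = mean inhibition at 5 µM reaching about 45%, limit read from the data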
Gli cytotox: cytotoxicity in Sufu-KO-LIGHT cells, confirmation, cytotoxicity control for Gli-SUFU antagonist project, cell-based, ATP luminescence, single concentration. shares compounds with Gli-Sufu block. cytotoxicity, % at 5 µM. hit rate 32% among 2,500;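 active = mean cytotoxicity at 5 µM above about 25%, limit read from the data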;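 also: cells exposed to compound overnight for roughly 16 to 18 hours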
Wnt3a counter: Wnt3a reporter signal inhibition, confirmation, counter-screen for Gli-SUFU antagonist project, Wnt-LIGHT cells, luminescence, single concentration; shares compounds with Gli-Sufu block; Wnt3a-driven luciferase reporter; inhibition, % at 6.25 µM; hit rate 20% among 2,500;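 active = mean inhibition above about 25%, limit read from the data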
Large screens that a line does not name were inactive (follow-up assays come after a bar, where shown).

Cc1nc2ccc(S(=O)(=O)c3ccc4nc(C)[nH]c4c3)cc2[nH]1	none
O=C(NNc1nc(=O)c2cccnc2s1)c1ccccc1O	Gli-Sufu block 85 | Gli antag conf inactive | Gli cytotox 27 | Wnt3a counter inactive
Cc1ccc(Cn2cc(CN3[C@H](Cc4ccccc4)COc4cc(Br)ccc4S3(=O)=O)nn2)cc1	none (no result: Gli-Sufu block, NCOA1 inh, SRC3 inh, NR5A2 inv ag)
CCC1CCCCN1S(=O)(=O)c1ccc(C(=O)Nc2nnc(C3CC3)o2)cc1 (stereo not drawn)	none
C[C@@H]1/C=C/CC(=O)N[C@H](c2ccc3ccccc3c2)[C@H](C)/C=C/CC(=O)N[C@@H]1c1ccc2ccccc2c1	none (no result: Gli-Sufu block, NCOA1 inh, SRC3 inh, NR5A2 inv ag)
COc1ccc(Cn2c(NC(=O)c3ccccc3)nc(Cc3ccccc3)c2-c2ccccc2)cc1	none (no result: Gli-Sufu block, NCOA1 inh, SRC3 inh, NR5A2 inv ag)
CN(C)S(=O)(=O)c1cccc(C(=O)N/N=C\c2cccc(C#N)c2)c1	none (no result: Gli-Sufu block, NCOA1 inh, SRC3 inh, NR5A2 inv ag)
CCOC(=O)C1CCN(C2=C(NS(=O)(=O)c3ccc(Br)cc3)C(=O)c3ccccc3C2=O)CC1	none | Gli antag conf inactive | Gli cytotox inactive | Wnt3a counter inactive
COc1ccc(Cn2cc(CN3[C@H](Cc4ccccc4)COc4cc(Br)ccc4S3(=O)=O)nn2)cc1	none (no result: Gli-Sufu block, NCOA1 inh, SRC3 inh, NR5A2 inv ag)
O=C1NCCCN1Cc1ccc(F)cc1	none
Cc1c(C(=O)N2CCN(c3ccccc3)CC2)oc2c1C(=O)CC(C)(C)C2	none
Cc1cccc(C(=O)NC2CCN(C(=O)Nc3ccccc3C)CC2)c1	Gli-Sufu block 67 | Gli antag conf inactive | Gli cytotox inactive | Wnt3a counter inactive
Cc1onc(-c2c(F)cccc2Cl)c1C(=O)Nc1ccc(Cl)c(S(=O)(=O)N(C)C)c1	Gli-Sufu block 58 | Gli antag conf inactive | Gli cytotox inactive | Wnt3a counter inactive
COCCNC(=O)C[C@H]1CC[C@H]2[C@@H](COc3ccc(NS(=O)(=O)c4ccc(Cl)cc4)cc3C(=O)N2C)O1	none (no result: Gli-Sufu block, NCOA1 inh, SRC3 inh, NR5A2 inv ag)
Cc1nc(Nc2ccc(F)cc2)nc(Nc2ccc(F)cc2)c1[N+](=O)[O-]	none | Gli antag conf inactive | Gli cytotox inactive | Wnt3a counter 42
N#CCC[C@@H]1CC[C@]2(CCCN(C(=O)C3CCCCC3)C2)O1	none (no result: Gli-Sufu block, NCOA1 inh, SRC3 inh, NR5A2 inv ag)
C[C@H](O)[C@@H]1C(=O)N2CCc3c([nH]c4c(-c5ccc6c(c5)OCO6)cccc34)[C@@H]2C[C@@H]1N(C)C(=O)OCc1ccccc1	none (no result: Gli-Sufu block, NCOA1 inh, SRC3 inh, NR5A2 inv ag)
O=C(NCc1ccc(F)cc1)C1CCN(S(=O)(=O)c2ccc3c(c2)OCCCO3)CC1	none
CCn1c(=NC(=O)CS(=O)(=O)c2ccccc2)sc2cccc(OC)c21	Gli-Sufu block 67 | Gli antag conf 67 | Gli cytotox inactive | Wnt3a counter inactive
CC(C)[C@@H]1CC[C@@H](C)C[C@H]1OC(=O)C[n+]1cc(-c2ccc(Cl)cc2)n2c1CCCCC2	Gli-Sufu block 66.0 | Gli antag conf 77.2 | Gli cytotox 34.8 | Wnt3a counter inactive
Cc1ccc(NC(=S)NNC(=O)CSc2nnc(-c3ccc(C)cc3)n2C2CCCCC2)cc1	none (no result: Gli-Sufu block, NCOA1 inh, SRC3 inh, NR5A2 inv ag)
CC(C)(C)OC(=O)N1CCC(c2ccc[nH]2)(c2c[nH]c3ccccc23)CC1	none (no result: Gli-Sufu block, NCOA1 inh, SRC3 inh, NR5A2 inv ag)
Cc1ccc2c(c1)c(C)cc[n+]2Cc1ccccc1	Gli-Sufu block 58 | Gli antag conf 60 | Gli cytotox 30 | Wnt3a counter inactive
COc1ccc(/C=N/NC(=O)c2ccc(CSc3nc(C)cc(C)n3)cc2)cc1O	none
CC(CCc1ccccc1)NC(=O)C1CC1 (stereo not drawn)	Gli-Sufu block 61 | Gli antag conf inactive | Gli cytotox inactive | Wnt3a counter inactive
CN(C)c1cc[n+](CC(=O)c2ccc(-c3ccccc3)cc2)cc1	Gli-Sufu block 88, NR5A2 inv ag 86 | Gli antag conf 86 | Gli cytotox 38 | Wnt3a counter 39
COc1ccc(-c2c[n+](CC(=O)OC3CC(C)CCC3C(C)C)c3n2CCC3)cc1 (stereo not drawn)	Gli-Sufu block 89.8 | Gli antag conf 89.5 | Gli cytotox 26.0 | Wnt3a counter inactive
COC(=O)[C@H]1C[C@@]2(C)c3ccccc3N(S(=O)(=O)c3ccccc3)[C@H]2N1C(=O)CNC1CCCCC1	none (no result: Gli-Sufu block, NCOA1 inh, SRC3 inh, NR5A2 inv ag)
CCOC(=O)Nc1ccc2c(c1)N(C(=O)CNC)c1ccccc1CC2	none | Gli antag conf inactive | Gli cytotox inactive | Wnt3a counter inactive
CCOC(=O)[C@@]12CCCC=C1N(CCc1ccc(Cl)cc1)C(=O)[C@H]2CC(=O)NCc1cccc(C(F)(F)F)c1	none (no result: Gli-Sufu block, NCOA1 inh, SRC3 inh, NR5A2 inv ag)
CC(C)(C)N(Cc1cn(Cc2ccccc2)nn1)S(=O)(=O)c1ccc(N2CCCC2)cc1Br	none (no result: Gli-Sufu block, NCOA1 inh, SRC3 inh, NR5A2 inv ag)
Cc1cccc(N2CCN(C(=O)CN3CCOc4ccccc43)CC2C)c1 (stereo not drawn)	none
Fc1ccc(-c2n[nH]c(=S)n2N=Cc2ccc(-c3ccccc3)cc2)cc1	none (no result: Gli-Sufu block, NCOA1 inh, SRC3 inh, NR5A2 inv ag)
CN(CCOC(=O)c1cc2ccccc2o1)C1CN(Cc2cn(Cc3ccccc3F)nn2)S(=O)(=O)C1 (stereo not drawn)	none (no result: Gli-Sufu block, NCOA1 inh, SRC3 inh, NR5A2 inv ag)
COCCCNC(=O)C[C@H]1C[C@@]2(C(=O)OC)C(=C[C@H](C(C)(C)C)O[C@@H]2C)N(Cc2cccc3ccccc23)C1=O	none (no result: Gli-Sufu block, NCOA1 inh, SRC3 inh, NR5A2 inv ag)
CCOC(=O)N1CCN(C(=O)C2CCN(S(=O)(=O)N3CCCC3)CC2)CC1	Gli-Sufu block 56.2 | Gli antag conf inactive | Gli cytotox inactive | Wnt3a counter inactive
Cc1cc(N=Cc2c(O)n(-c3ccc(C)c(C)c3)c(=O)c3ccccc23)no1	none (no result: Gli-Sufu block, NCOA1 inh, SRC3 inh, NR5A2 inv ag)
COc1ccccc1OC(C)C(=O)Nc1ccccc1C(=O)NCc1cccnc1 (stereo not drawn)	Gli-Sufu block 56 | Gli antag conf inactive | Gli cytotox inactive | Wnt3a counter inactive
Nc1nc2nccc(-c3cccnc3)n2n1	Gli-Sufu block 95 | Gli antag conf inactive | Gli cytotox inactive | Wnt3a counter inactive
COc1ccc(C2CC(c3ccco3)n3ncnc3N2)cc1 (stereo not drawn)	Gli-Sufu block 57 | Gli antag conf inactive | Gli cytotox inactive | Wnt3a counter inactive
Cc1[nH]c2ccccc2c1[C@H]1[C@@H](CC#N)C1(C)C	none | Gli antag conf inactive | Gli cytotox inactive | Wnt3a counter inactive
C[C@H](O)[C@@H]1CN2CCc3ccc(N4CCOCC4)cc3[C@@H]2C[C@@H]1N(C)C(=S)NCCc1ccccc1	none (no result: Gli-Sufu block, NCOA1 inh, SRC3 inh, NR5A2 inv ag)
Cc1nc(N)nc(Nc2ccc(C#N)cc2)c1Br	Gli-Sufu block 55.5 | Gli antag conf inactive | Gli cytotox inactive | Wnt3a counter inactive
CSCCC(=O)N(C)CC1CCCN(CCc2cccc(C(F)(F)F)c2)C1 (stereo not drawn)	none
CCOC(=O)C1(CCOc2ccccc2)CCN(Cc2cccc(OC)c2OC)CC1	Gli-Sufu block 56 | Gli antag conf inactive | Gli cytotox inactive | Wnt3a counter inactive

Source: PubChem BioAssay (several laboratories)
